Source: PubChem BioAssay
TDP1 cell CPT = DT40-hTDP1 cell growth loss with CPT | chicken DT40 Tdp1-/-;hTDP1 cells + 20 nM CPT, ATP luminescence, 48 h | Potency, µM (series often up to 46.2 µM), inactives show at the highest dose activity change, negative = growth inhibition, hits mostly inhibitors | hit rate 12% among 420,000; further: potency means the concentration at half of the fitted maximal effect; nearly all actives have a fitted effect of over 55% in size
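Chicken DT40 Tdp1-/- cells complemented with human TDP1, 400 cells/well, exposed to compounds plus 20 nM camptothecin for at least 48 h at 37 C; viability read as ATP content by CellTiter-Glo luminescence.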
IL1B secr inh = inhibitors of inflammasome signaling (IL-1 beta secretion) | THP-1 LPS/ATP IL-1B secretion, AlphaLISA, 16 h; active compounds read low | activity change, % at 57.5 µM | hit rate 4.7% among 360,000; in the data active means activity change below about -50%; inconclusive means mostly about -30% to -49%
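Secreted IL-1B measured by AlphaLISA bead assay after 16 h compound exposure of THP-1 cells; compounds (final up to 57.5 uM) added 1 h before LPS (250 ng/mL) and ATP (1.25 mM) stimulation; lower signal means less secretion.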
RORgamma inh = inhibitors of mouse ROR gamma transcriptional activity. AID 2551. Potency, µM (highest dose often 53.6 µM), for inactives: at the highest dose activity change, negative = inhibition, most hits filed as inhibitors. Drosophila S2 Gal4-RORgamma UAS-luciferase reporter, 20 h. P51450. hit rate 5.4% among 310,000; further: potency means the concentration at half of the fitted maximal effect; nearly all actives have a fitted effect of over 60% in size
Target sequence (P51450 whole entry, looked up, the tested form may be a part): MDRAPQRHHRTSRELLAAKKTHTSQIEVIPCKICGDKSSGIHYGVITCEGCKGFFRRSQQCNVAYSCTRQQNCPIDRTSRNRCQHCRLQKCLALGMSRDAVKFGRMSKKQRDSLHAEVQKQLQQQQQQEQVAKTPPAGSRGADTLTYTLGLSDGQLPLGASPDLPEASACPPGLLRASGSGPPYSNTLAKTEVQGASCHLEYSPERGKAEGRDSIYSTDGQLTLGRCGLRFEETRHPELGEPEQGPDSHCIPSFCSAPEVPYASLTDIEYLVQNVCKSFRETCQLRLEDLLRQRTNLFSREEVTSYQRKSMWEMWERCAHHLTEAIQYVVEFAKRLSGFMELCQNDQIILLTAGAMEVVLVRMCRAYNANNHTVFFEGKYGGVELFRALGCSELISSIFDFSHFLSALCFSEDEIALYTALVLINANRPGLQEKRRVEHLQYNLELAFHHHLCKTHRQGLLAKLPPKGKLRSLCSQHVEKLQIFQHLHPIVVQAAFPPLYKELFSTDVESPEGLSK
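Read-out: Photinus luciferase luminescence; inhibitors lower reporter signal. Insect Schneider cells with Gal4-ROR gamma fusion under metallothionein promoter, UAS reporter; 700 uM final copper sulfate induction, 20 hr, ambient temperature.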
DT40 TDP1 no CPT = qHTS for Inhibitors of human tyrosyl-DNA phosphodiesterase 1 (TDP1): qHTS in cells in absence of CPT | DT40 Tdp1-/- hTDP1 cells, no CPT, ATP luminescence, 48 h | Potency, µM (highest dose often 46.2 µM), inactives show at the highest dose activity change, negative = growth inhibition, most hits filed as inhibitors | hit rate 15% among 420,000; further: potency means the concentration at half of the fitted maximal effect; nearly all actives have a fitted effect of over 55% in size
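Readout: luminescence from CellTiter-Glo after 30 min in the dark at RT. Cells: DT40 Tdp1-/- with stable hTDP1, 400/well. Exposure: compounds alone, ≥48 hr, 37 °C.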
ELG1 DNA repair = ELG1-dependent DNA repair inhibition. AID 504467. hit rate 2.3% among 330,000. Potency, µM (highest dose often 46.1 µM), without a hit: at the top dose activity change, negative = inhibition, hits mostly inhibitors. HEK293T ELG1-luciferase reporter, luminescence, 16 h; DNA damage induced by 5-fluorouridine; further: potency means the concentration at half of the fitted maximal effect; nearly all actives have a fitted effect of over 55% in size
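In this reporter screen, reduction of luminescence relative to DMSO vehicle indicated activity. Compounds and 5-fluorouridine were added together to 2,000 cells per well, incubated for 16 hr at 37 °C, then developed with ONE-Glo.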
Gal4-VP16 FLuc = inhibits Gal4-VP16 luciferase reporter, ROR gamma counter-screen; Drosophila S2 Gal4-VP16 UAS-luciferase, luminescence, 20 h; Potency, µM (top dose mostly 53.6 µM), for inactives: top-dose activity, negative = inhibition, usual class: inhibitors; hit rate 3.5% among 310,000;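 further: Gal4-VP16 expression switched on by copper sulfate through the metallothionein promoter; potency means the concentration at half of the fitted maximal effect; nearly all actives have a fitted effect of over 50% in size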
* hit, by the source's call; u = inconclusive; x = no result given; [ ] = remark or other dose. The list is not random: actives were taken first. Their share in the collection is about 21%. Unless noted, the call rests on the fitted dose curve; in most records, active means well fitted curve in the direction sought with a large enough effect; inconclusive means small, poorly fitted or top-dose-only effect, or another doubt; inactive means no such curve, though single readings can be large; an effect the other way counts as inactive or inconclusive. On the % scale 0 is the no-effect control and ±100 the full control effect.

SMILES	TDP1 cell CPT	IL1B secr inh	RORgamma inh	DT40 TDP1 no CPT	ELG1 DNA repair	Gal4-VP16 FLuc
CCCCCCCCCCCC(CC1OC(=O)C1CCCCCC)OC(=O)C(CC(C)C)NC=O (centres undefined)	x	x	-2%	x	x	4%
O=C(NCC(c1cccnc1)N1CCOCC1)c1ccc2c(c1)OCO2 (centres undefined)	6%	7	10%	-5%	-4%	-3%
Cn1c(=O)c2c(ncn2CC(=O)Nc2ccc3c(c2)OCO3)n(C)c1=O	-13%	-2	x	-7%	x	x
Cc1cccc(NC(=S)N(CCN(C)C)Cc2cc3cc(C)cc(C)c3[nH]c2=O)c1	u	-3	2%	u	u	-1%
CCc1ccc2oc(C(=O)Nc3cccc(C(F)(F)F)c3)cc(=O)c2c1	-22%	x	x	-25%	x	x
O=c1cc(N=Nc2ccc(Cl)cc2)[nH]c(=O)[nH]1	0.52µM*	-99*	2.5µM*	0.92µM*	23µM*	4µM*
CC(C)NC(=O)N(C)C[C@@H]1OCc2cnnn2CCCC(=O)N([C@H](C)CO)C[C@@H]1C	-3%	21	x	-9%	x	x
c1ccc(C2(CN3CCNC[C@H]3Cc3cccc4ccccc34)CC2)cc1	u	-68*	x	u	u	x
O=C(CSc1nc(C(F)(F)F)cc(=O)[nH]1)N1CCC(Cc2ccccc2)CC1	-11%	-19	x	12µM*	-2%	x
CC(=O)C1=C(O)C(=O)N(c2ccc(Br)cn2)C1c1ccc(F)cc1 (centres undefined)	15%	-6	21%	-24%	u	u
COC(=O)c1cc(Br)c(=O)n(CCN2CCCC2)c1	9%	32	-2%	-19%	12%	0%
Cc1ccc(S(=O)(=O)Nc2ccc(S(=O)(=O)Nc3nccs3)cc2)c([N+](=O)[O-])c1	u	u	u	u	10%	u
CC1Cc2ccccc2N1S(=O)(=O)c1cnc(Cl)c(Cl)c1 (centres undefined)	16µM*	u	-5%	10µM*	42%	-15%
Cc1ccc(C(=O)N/C(=C\c2ccc(-c3ccc([N+](=O)[O-])cc3)o2)C(=O)NC2CCS(=O)(=O)C2)cc1 (centres undefined)	21µM*	-18	3%	u	u	-19%
Cc1nccn1CCc1n[nH]c(=S)n1Cc1ccccc1	-2%	0	-27%	3%	4%	0%
Cc1nn(C)c(C)c1C1Nc2ccccc2C(=O)N1O (centres undefined)	-30%	29	u	-8%	6%	-1%
COCCN=c1scc(-c2cc(OC)ccc2OC)n1/N=C/c1c[nH]c2ccccc12	u	-50*	u	u	u	-8%
COC(=O)C1=C(C)N(Cc2ccccc2)C(=NCCN2CCOCC2)N[C@H]1CCc1ccccc1	u	-18	-14%	23µM*	4%	-6%
CCn1c(=O)c2sccc2n2c(CCCC(=O)N3CCN(c4ccccn4)CC3)nnc12	u	-25	12%	u	8%	0%
CC(C)CCNC(=O)c1ccc2c(c1)N(Cc1ccccc1)C(=O)CS2=O (centres undefined)	21µM*	-2	-42%	u	21%	-3%
N#Cc1nc(COc2ccccc2F)oc1NCCc1ccccc1	-5%	-77*	u	-19%	u	17%
CC(C)(C)N1C(=O)c2ccccc2NC(=O)C1C(=O)Nc1ccc2c(c1)OCCO2 (centres undefined)	u	-4	x	-17%	x	x
Cc1cc(C)c2nc(N3CCCN(C(=O)c4ccco4)CC3)c(C#N)cc2c1	u	u	u	u	13%	u
Cc1sc2ncnc(Sc3ccccc3C(=O)Nc3ccc(C#N)cc3)c2c1C	21µM*	-19	4%	21µM*	u	-7%
O/N=C/c1cc(Br)ccc1OCc1ccccc1F	-5%	-63*	x	-19%	x	x
SMILES	TDP1 cell CPT	IL1B secr inh	RORgamma inh	DT40 TDP1 no CPT	ELG1 DNA repair	Gal4-VP16 FLuc
COc1ccc(NC(=O)c2c(NC(=O)COc3ccccc3)sc3c2CCC(C)C3)cc1 (centres undefined)	1%	x	x	-26%	x	x
NS(=O)(=O)c1cccc(NC(=O)c2ccc(S(=O)(=O)N3CCCCCC3)cc2)c1	-28%	-12	x	u	-13%	x
O=C(Nc1ccc(Cl)cn1)C1CCCN(c2ncnc3c2nc2n3CCCCC2)C1 (centres undefined)	21µM*	-10	12%	21µM*	u	2%
O=C1[C@H]2[C@@H](c3ccccc3)N[C@]3(CCCN(Cc4ccc(F)cc4)C3=O)[C@H]2C(=O)N1Cc1ccccc1	u	-23	x	16µM*	x	x
Cc1ccc2c(c1)c(=O)c(C(=O)c1ccncc1)cn2CC(=O)Nc1c(C)cccc1C	0%	x	x	-15%	x	x
C1=Cc2ccccc2/C1=C\c1cc2c3c(c1)CCCN3CCC2	1.1µM*	x	x	5µM*	x	x
COc1cccc(C=O)c1OC(=O)N1CCOCC1	u	-14	-13%	u	-4%	-2%
Clc1ccc(Cn2ncc3c(N4CCCCC4)ncnc32)cc1	16µM*	-8	u	21µM*	u	u
Cc1cc(NC(=O)c2oc3c(c2C)-c2[nH]ncc2CC3)ccc1Br	u	x	x	18µM*	x	x
CCN(CC)S(=O)(=O)c1cccc(-c2n[nH]c(=S)n2C)c1	12%	-9	u	-12%	1%	-4%[10 µM]
Cc1ccccc1C(=O)NNC(=S)NC(=O)c1cccs1	21µM*	76	7.9µM*	18µM*	-11%	13µM*
Cc1cccc(CN2C[C@H](Sc3ccccn3)C[C@H]2C(=O)Nc2ccc3sc(C)nc3c2)c1	1%[9.04 µM]	x	x	-20%	x	x
CC1CCN(S(=O)(=O)c2ccc3c(ccc(=O)n3CC(=O)NCc3ccccc3Cl)c2)CC1	18µM*	x	x	u	x	x
Cc1ccc(Cl)cc1N1CCN(C(=O)C2CCN(Cc3nc(-c4cccc(Cl)c4)oc3C)CC2)CC1	u	x	x	15µM*	x	x
COc1cccc(-n2ccnc2SCC(=O)Nc2ccc(Cl)c(Cl)c2)c1	-26%	x	x	u	x	x
Cc1ccc(-c2cc3nc(-c4ccccc4)cc(N4CCC5(CC4)OCCO5)n3n2)cc1	16µM*	0	u	18µM*	-30%	9%
O=C(COC(=O)c1ccccc1C(=O)c1ccc(Cl)cc1)NCC1CCCO1 (centres undefined)	3%	u	25%	-11%	6%	9%
CCn1c(C)[n+](CC)c2ccc(C(=O)N(C)c3ccccc3)cc21	-3%	0	0%	10%	-4%	4%
CCN(CC)S(=O)(=O)c1ccc(N2CCOCC2)c(NC(=O)C2=COCCO2)c1	u	-8	9%	u	u	5%
CCC1CCCCN1CCCNC(=O)C1CC(=O)N(CCc2ccccc2)C1 (centres undefined)	-21%	11	8%	26%	u	6%
